Data from PubChem BioAssay (NCI).
About 83,000 compounds went through this panel and 20% of them were active in at least one assay; those are over-represented in the sample as a whole.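 Interpretation: 100, growth as untreated; towards 0, rising growth inhibition; 0, no net growth; 0 to -100, cell death. Compounds scoring below 10 were considered active.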 A number with no mark means an inactive call. The source made the active and inactive calls.

system: CAKI-1 renal; test: NCI-60 one-dose screen, 48 h (100 = growth as untreated, 0 = no growth, -100 = all killed); conditions: 10 µM unless noted
Experimental: Growth inhibition of the CAKI-1 human tumor cell line is measured as a screen for anti-cancer activity. Cells are grown in 96 well plates and exposed to the test compound for 48 hours. Compounds are tested at a single concentration, which is 10^-5 M for most compounds. The reported endpoint is percent growth (GI% or GIPRCNT), where numbers from 0 - 100% represent growth inhibition, and numbers from -100% - 0 represent cell death. For example, a value of 40 represents 60% growth inhibition. A value of 0 means no net growth occurred over the course of the experiment. A value of -40 indicates 40% of cells at the beginning of the experiment died by the end of the experiment. A value of -100 means all cells are dead at the end of the experiment.
NCI-60 Human Tumor Cell Lines Screen was performed using the standard one-dose NCI protocol, which is described in more detail at https://dtp.cancer.gov/discovery_development/nci-60/default.htm.
Compounds with GIPRCNT values below 10 were considered active. Activity score was based on GIPRCNT using the following formula: […]
Score is 0 for GIPRCNT values of 100 or above, 50 for GIPRCNT values of 0, and 100 for GIPRCNT values of -100.

Compared with NC(CCC(=O)NC(CS)C(=O)NCC(=O)O)C(=O)O (stereo not given), CCOC(=O)c1cc(C(=O)OCC)c(C)nc1C is higher in growth: 100% for the first, 103% for the second.

Going from O=C(O)c1cc2cc(OCc3ccccc3)ccc2[nH]1 to O=C1OC(/C=C/c2ccccc2)=NC/1=C/c1ccccc1[N+](=O)[O-], the growth rises from 82.3% to 88.7%.

Compared with C=C(COC(C)=O)[C@H]1CC/C(C)=C/CC/C(C)=C/CC[C@@]2(C)O[C@H]2C1, CC(C)CCC(=O)[C@@H](C)[C@H]1[C@@H](OC2OCC(O)C(O)C2NS(C)(=O)=O)C[C@H]2[C@@H]3CC=C4C[C@@H](O)CC[C@]4(C)[C@H]3CC[C@]12C (stereo not given in full) is lower in growth: 126% for the first, 24.1% for the second.

First: O=C1Nc2ccc(Cl)cc2/C1=C\c1c(-c2ccc(F)cc2)nc2ccccn12
Second: COc1ccc2[nH]cc(C3(c4c[nH]c5ccc(OC)cc45)C(=O)Nc4ccc(Cl)cc43)c2c1
The growth of the first is lower: 40.2% for the first, 62.2% for the second.

Going from OC(CCCCCCCCC(O)CN1CCc2ccccc2C1)CN1CCc2ccccc2C1 (stereo not given) to O=C(CCCN1CCC(O)(c2ccc(Br)cc2)CC1)c1ccc(F)cc1, the growth falls from 92.6% to 82.1%.

Going from CNCCCn1c2c(c3ccc(Cl)cc3c1=O)C(=O)c1cc(OC)cnc1-2 to COc1ccc(-c2cc(C(=O)Nc3ccc(Br)cc3)nc3[nH]c(=O)sc23)cc1, the growth falls from 35.3% to 34.6%.

First: O=C1C=CN2C(=O)CC=CC2[C@@H]1O (stereo not given in full)
Second: O=C1/C(=C/c2cc(F)cc(F)c2)Cc2cc(F)cc(F)c21
The growth of the first is higher: 109% for the first, 77.6% for the second.

First: COc1cc(CN2CCC(N3CCCC3=O)c3ccccc32)cc(OC)c1OC (stereo not given)
Second: COc1cc(NCCC2CCCCN2)c2ncccc2c1OC (stereo not given)
The growth of the first is lower: 70.7% for the first, 100% for the second.

Going from COC(=O)c1ccc2c(c1)nc(-c1ccc(Cl)cc1)n2-c1cc(C(C)(C)C)[nH]n1 to COc1cc(C2CC(c3ccccc3)=NN2C=O)ccc1Oc1ccnc2cc(Cl)ccc12 (stereo not given), the growth falls from 50.4% to 49.6%.

Compared with CCC1=CC2CN(C1)Cc1c([nH]c3ccccc13)[C@@](C(=O)OC)(c1cc3c(cc1OC)N(C)[C@H]1[C@@](O)(C(=O)OC)[C@H](OC(C)=O)[C@]4(CC)C=CCN5CC[C@]31[C@@H]54)C2 (stereo not given in full), COc1cc(/C=C\c2cc(/C=C\c3ccc(O)c(OC)c3)n(C(=O)Nc3ccc(C(F)(F)F)cc3)n2)ccc1O is higher in growth: 44.3% for the first, 55% for the second.

First: CCN(CCC#N)c1ccccc1
Second: CC1(C)OC2OC3C(CN)OC(c4ccccc4)OC3C2O1 (stereo not given)
The growth of the first is higher: 97.7% for the first, 92.5% for the second.

Going from CC(C)CCSc1nc(-c2ccc(F)cc2)c(C#N)c(N2CCN(C)CC2)n1 to N=C(N)c1ccc(-c2ccc(-c3ccco3)o2)cc1F, the growth falls from 60.8% to 23.1%.

First: O/N=C/c1ccncc1
Second: NC(N)=N/N=C/c1ccc(Cl)cc1
The growth of the first is higher: 84.3% for the first, 34% for the second.

Going from Cc1cc(O)c2cc3c(O)c(O)ccc3cc2c1 to Nc1c(N)c2ccccc2c2ccccc12, the growth falls from 105% to 89%.

Going from O=C(N/N=C/c1ccc([N+](=O)[O-])o1)c1ccc(O)cc1 to CC(=O)Nc1ccc(/C=N/N2CCCCCC2)cc1, the growth rises from 88.3% to 92.7%.

Compared with CC(=O)Oc1c(Cl)c(Cl)c(Cl)c(Cl)c1Cl, CCOCCNc1ccc(S(=O)(=O)c2ccc(N)cc2)cc1N is lower in growth: 89.2% for the first, 86.7% for the second.

Compared with Cc1cc(C#Cc2ccc(C(C)(C)C)cc2)ccc1-n1c(/C=C/c2c(Cl)cccc2Cl)nc2ccccc2c1=O, O=C(CSc1nnc(Cc2ccccc2Nc2c(Cl)cccc2Cl)n1-c1ccccc1)N1N=C(c2ccc3ccccc3c2)CC1c1ccc(Cl)cc1 (stereo not given) is higher in growth: 83.9% for the first, 92.7% for the second.

First: O=C(CSc1nc2c(n1Nc1ccccc1)-c1ccccc1SC2)Nc1nccs1
Second: CN(C)c1ccc(/C=C\c2cccc[n+]2C)cc1
The growth of the first is higher: 73.7% for the first, 42.1% for the second.

In the case of N=C(N)c1ccc(-c2ccc(-c3cccs3)s2)cc1F, the growth is reported as -72.6% (active).
With CCCCCCCCN=C(NCCCCCCCC)SCc1cccc2ccccc12 the growth was -84.9% (active).
C=C1C(=O)O[C@H]2[C@H]1CC/C(COC(=O)NCc1c[nH]c3ccc(OC)cc13)=C\CC[C@@]1(C)O[C@@H]21 was tested, and the growth was -2.21% (active).
COc1ccccc1CNCCCN1C(=O)c2ccc3c4c(ccc(c24)C1=O)C(=O)N(CCCOCCCCOCCCN)C3=O was tested, and the growth was -4.24% (active).
